Measurements: PubChem BioAssay (Tox21)
Inconclusive results are not listed. A call without a number means that no potency is given here. Values without a mark were called inactive. Calls of active or inactive are those of the source. Unless noted, calls come from the whole dose curve; as a rule, active = well fitted curve in the direction sought with a large enough effect in the repeat runs; inconclusive = weak or mixed curves; inactive = no such curve, though single readings can be large; an effect the other way counts as inactive or inconclusive.

Key:
[1] = qHTS assay to identify small molecule agonists of the vitamin D receptor (VDR) signaling pathway - cell viability counter screen (AID 743224); note: nearly all actives have a fitted effect of over 50% in size
In short: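 VDR-bla cells, 4 h after plating, exposed to compounds for 16 h at 37C; viability then read in the same wells as CellTiter-Glo luminescence after 30 min at room temperature, following the bla FRET read.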

[2] = qHTS assay to identify small molecule agonists of the NFkB signaling pathway (AID 1159509; active = well fitted curve in the direction sought with a large enough effect in the signal ratio in the repeat runs, not every such curve was filed as active; the % refers to the signal ratio)
In short: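 ME-180 NFkB-bla, 2,000 cells/well, overnight plating; cpd pinned in DMSO, 5 h 37 C; B/G FRET substrate 1.5 h RT; ex 405, em 460/530 nm.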

[3] = qHTS assay to identify small molecule agonists of the NFkB signaling pathway - cell viability counter screen (AID 1159515; calls by dose curve; note: nearly all actives have a fitted effect of over 55% in size)
In short: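 NFkB-bla ME-180 cells, 2,000/well, plated overnight at 37 C; compound added for 5 hr at 37 C. Viability read in the same wells as the bla reporter, by CellTiter-Glo luminescence after 30 min at room temperature.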

[4] = qHTS assay to identify small molecule agonists of the endoplasmic reticulum stress response signaling pathway (AID 1159516; active = well fitted activation curve with a large enough effect in the signal ratio in the repeat runs, not every such curve was filed as active; the % refers to the signal ratio)
In short: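 CellSensor ESRE-bla HeLa cells, 1,500 per well, plated overnight, then exposed to compounds for 5 hr at 37 C. Beta-lactamase reporter read with LiveBLAzer B/G FRET substrate after 2 hr at room temperature, 405 nm excitation, 460 and 530 nm emission.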

[5] = qHTS assay to identify small molecule agonists of the endoplasmic reticulum stress response signaling pathway - cell viability counter screen (AID 1159517; calls by dose curve;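 note: HeLa cells carrying an ER stress response element beta-lactamase reporter; nearly all actives have a fitted effect of over 50% in size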)
In short: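 ESRE-bla HeLa cells, 1,500 per well, seeded overnight then treated with compounds for 5 hr at 37 C. After the beta-lactamase read, viability in the same wells is measured by CellTiter-Glo luminescence after 30 min at room temperature.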

[6] = qHTS assay to identify small molecule antagonists of the retinoid-related orphan receptor gamma (ROR-gamma) signaling pathway - cell viability counter screen (AID 1159520); note: nearly all actives have a fitted effect of over 50% in size
In short: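 Tet-on ROR gamma CHO cells were given compounds for 2 hr, then doxycycline hyclate at 1 uM final, and incubated 16 hr at 37 C. Viability was measured as ATP content by CellTiter-Glo luminescence.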

[7] = target: Nuclear receptor ROR-gamma (Homo sapiens) (UniProt P51449); assay: qHTS assay to identify small molecule antagonists of the retinoid-related orphan receptor gamma (ROR-gamma) signaling pathway (AID 1159521;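 note: CHO cells with doxycycline inducible ROR-gamma driving an RORE luciferase reporter; top concentration of the series differs between compounds; nearly all actives have a fitted effect of over 50% in size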)
In short: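 Decreased RORE-driven luciferase luminescence indicates antagonism. Tet-on RORγ CHO cells received compound, then 1 uM final doxycycline 2 h later; signal read after 16 h incubation.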

[8] = qHTS assay to identify small molecule agonists of the AP-1 signaling pathway - cell viability counter screen (AID 1159525; calls by dose curve; note: nearly all actives have a fitted effect of over 55% in size)
In short: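 AP-1-bla ME-180 cells in Opti-MEM with 0.5% dialyzed FBS, compound exposure 5 h at 37 C in 15-point titration. Viability read in the same wells as ATP content by CellTiter-Glo luminescence, normalised to tetra-n-octylammonium bromide and DMSO controls.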

[9] = qHTS assay to identify small molecule agonists of the AP-1 signaling pathway (AID 1159526; calls by dose curve)
[10] = target: Retinoic acid receptor RXR-alpha (Homo sapiens) (UniProt P19793); assay: qHTS assay to identify small molecule agonists of the RXR signaling pathway (AID 1159527; calls by dose curve; note: nearly all actives have a fitted effect of over 35% in size)
In short: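 16 hr incubation of compound-treated RXR-alpha-UAS-bla HEK 293T cells (2% charcoal-stripped FBS, 37 C) preceded a 2 hr room-temperature LiveBLAzer FRET substrate step and blue/green fluorescence measurement.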

[11] = qHTS assay to identify small molecule agonists of the RXR signaling pathway - cell viability counter screen (AID 1159529)
In short: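 In this parallel viability measure, GeneBLAzer RXR-alpha HEK 293T cells (2% charcoal-stripped FBS) were given a 5 hr preincubation, treated with compounds 16 hr at 37 C, and read by CellTiter-Glo luminescence.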

[12] = qHTS assay to identify small molecule antagonists of the retinoid acid receptor (RAR) signaling pathway - cell viability counter screen (AID 1159551); note: nearly all actives have a fitted effect of over 35% in size
In short: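 C3RL4 RARE-luciferase cells, 1,000/well, incubated overnight, then dosed with compound plus 1 uM retinol (final). After 6 hr at 37 C, viability read by CellTiter-Glo ATP luminescence following 30 min at room temperature.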

[13] = qHTS assay to identify small molecule antagonists of the retinoic acid receptor (RAR) signaling pathway (AID 1159552; note: nearly all actives have a fitted effect of over 50% in size; note: potency is the fitted concentration of half-maximal effect)
In short: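 C3RL4 RARE-luc cells, overnight plating; retinol 1 uM final added right after compound; 6 hr 37 C; luciferase read at 30 min RT.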

[14] = qHTS assay to identify small molecule agonists of the retinoic acid receptor (RAR) signaling pathway (AID 1159553); conditions: C3RL4 RARE luciferase reporter, agonist, 6 h; activation: at 73.3 µM (top of the series)
In short: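 C3RL4 RARE-luciferase cells were seeded at 1,000/well and grown overnight at 37 C, then exposed to compounds for 6 hr at 37 C, 5% CO2. Luciferase reagent was added and luminescence was read after 30 min at room temperature.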

[15] = qHTS assay to identify small molecule antagonists of the estrogen related receptor (ERR) signaling pathway from Tox21 library - cell viability counter screen (AID 1224834); note: nearly all actives have a fitted effect of over 30% in size
In short: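 ERR reporter cells, 2,000 per well, rested 6 h, then exposed to compound in DMSO for 17.5 hours at 37 C. Viability read as fluorescence after 30 min with CellTiter-Fluor.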

[16] = target: Luciferin 4-monooxygenase (Photinus pyralis) (UniProt P08659); assay: qHTS assay to identify small molecule inhibitors of firefly luciferase (AID 1224835); note: nearly all actives have a fitted effect of over 25% in size
In short: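 Biochemical qHTS: compounds run as interplate titrations against purified firefly enzyme, with D-luciferin and ATP each at its KM concentration. Light output recorded by CCD imaging.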

[17] = qHTS assay to identify small molecule agonists of the constitutive androstane receptor (CAR) signaling pathway - cell viability counter screen (AID 1224836); note: nearly all actives have a fitted effect of over 45% in size
In short: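 Using CellTiter-Fluor, viability of HepG2 cells harbouring hCAR and CYP2B6-2.2kb was measured following 23 h incubation with a 15-concentration compound series plus PK11195 (0.75 uM final).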

[18] = qHTS assay to identify small molecule antagonists of the constitutive androstane receptor (CAR) signaling pathway - cell viability counter screen (AID 1224837); note: nearly all actives have a fitted effect of over 45% in size
In short: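 HepG2 cells stably carrying hCAR and CYP2B6-2.2kb reporter, stimulated with 50 nM CITCO and compounds at 15 concentrations for 23 h at 37 C. Viability measured by CellTiter-Fluor fluorescence.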

[19] = qHTS assay to identify small molecule antagonists of the vitamin D receptor (VDR) signaling pathway - cell viability counter screen (AID 743225); note: nearly all actives have a fitted effect of over 50% in size
In short: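 Parallel cytotoxicity test: VDR-UAS-bla HEK 293T, 3 nM (final) 1-alpha,25-dihydroxyvitamin D3 with test compound, 16 h, 37C. Endpoint is CellTiter-Glo luminescence in the same wells.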

[20] = target: Nuclear receptor subfamily 1 group I member 3 (Homo sapiens) (UniProt Q14994); assay: qHTS assay to identify small molecule antagonists of the constitutive androstane receptor (CAR) signaling pathway (AID 1224838); note: nearly all actives have a fitted effect of over 40% in size
In short: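 HepG2 cells stably carrying hCAR and a CYP2B6-2.2kb luciferase reporter, seeded 4 hrs before compound (15 concentrations). Stimulated with 50 nM CITCO for 24 hr at 37 C. ONE-Glo luminescence read after 30 min at room temperature.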

Chain of Retinoic acid receptor RXR-alpha (Homo sapiens) (P19793 whole entry, looked up): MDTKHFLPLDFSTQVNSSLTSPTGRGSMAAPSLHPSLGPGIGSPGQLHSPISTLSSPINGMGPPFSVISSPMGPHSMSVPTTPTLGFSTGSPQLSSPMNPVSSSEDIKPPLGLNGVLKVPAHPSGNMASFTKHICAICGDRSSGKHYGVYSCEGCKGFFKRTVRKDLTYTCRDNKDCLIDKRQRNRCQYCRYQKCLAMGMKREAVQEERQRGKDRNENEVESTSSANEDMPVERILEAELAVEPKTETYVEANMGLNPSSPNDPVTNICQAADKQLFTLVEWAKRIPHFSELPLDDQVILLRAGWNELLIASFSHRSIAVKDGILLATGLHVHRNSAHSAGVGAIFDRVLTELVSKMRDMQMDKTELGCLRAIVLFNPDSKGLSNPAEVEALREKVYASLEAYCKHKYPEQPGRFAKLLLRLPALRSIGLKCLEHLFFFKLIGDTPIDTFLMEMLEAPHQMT
Chain of Luciferin 4-monooxygenase (Photinus pyralis) (P08659 whole entry, looked up): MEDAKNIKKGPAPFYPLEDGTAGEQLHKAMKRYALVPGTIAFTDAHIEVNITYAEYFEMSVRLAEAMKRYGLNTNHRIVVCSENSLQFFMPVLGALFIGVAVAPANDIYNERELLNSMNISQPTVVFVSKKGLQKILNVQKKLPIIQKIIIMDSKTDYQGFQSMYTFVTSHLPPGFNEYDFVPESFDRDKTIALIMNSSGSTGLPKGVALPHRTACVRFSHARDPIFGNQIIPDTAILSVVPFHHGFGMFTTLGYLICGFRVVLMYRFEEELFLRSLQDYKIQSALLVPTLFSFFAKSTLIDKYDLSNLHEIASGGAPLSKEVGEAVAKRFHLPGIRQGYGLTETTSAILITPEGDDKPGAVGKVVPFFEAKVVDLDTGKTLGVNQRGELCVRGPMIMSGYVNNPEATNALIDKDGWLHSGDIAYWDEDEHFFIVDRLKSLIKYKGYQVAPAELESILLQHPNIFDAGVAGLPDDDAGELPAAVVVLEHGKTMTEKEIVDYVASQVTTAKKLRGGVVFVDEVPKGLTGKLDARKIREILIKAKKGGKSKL
Chain of Nuclear receptor subfamily 1 group I member 3 (Homo sapiens) (Q14994 whole entry, looked up): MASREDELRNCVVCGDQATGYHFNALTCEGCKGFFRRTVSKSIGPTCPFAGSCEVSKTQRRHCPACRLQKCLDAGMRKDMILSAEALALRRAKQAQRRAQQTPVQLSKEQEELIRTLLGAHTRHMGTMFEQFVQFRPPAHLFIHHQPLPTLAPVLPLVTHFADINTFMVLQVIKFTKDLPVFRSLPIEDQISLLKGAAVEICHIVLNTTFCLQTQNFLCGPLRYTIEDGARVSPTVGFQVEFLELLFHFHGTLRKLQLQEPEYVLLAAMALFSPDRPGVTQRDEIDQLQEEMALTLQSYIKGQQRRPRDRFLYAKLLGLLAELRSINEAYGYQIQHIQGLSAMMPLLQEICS

## Nc1ccc(C(=O)OCC(O)CO)cc1 (stereo not drawn)
[1]
  outcome: inactive
[2]
  outcome: inactive
[3]
  outcome: inactive
[4]
  outcome: inactive
[5]
  outcome: inactive
[6]
  outcome: inactive
[7]
  outcome: inactive
[8]
  outcome: inactive
[9]
  outcome: inactive
[10]
  Potency: inactive
[11]
  outcome: inactive
[12]
  outcome: inactive
[13]
  Potency: inactive
[14]
  Potency: inactive
[15]
  Potency: inactive
[16]
  Potency: inactive
[17]
  outcome: inactive
[18]
  Potency: inactive

## CCOC(=O)OCC/C(SC(=O)OCC)=C(\C)N(C=O)Cc1cnc(C)nc1N
[1]
  outcome: inactive
[2]
  outcome: inactive
[3]
  outcome: inactive
[4]
  outcome: inactive
[5]
  outcome: inactive
[6]
  outcome: inactive
[7]
  outcome: inactive
[8]
  outcome: inactive
[9]
  outcome: inactive
[10]
  Potency: inactive
[11]
  outcome: inactive
[12]
  outcome: inactive
[13]
  Potency: inactive
[14]
  Potency: inactive
[15]
  Potency: inactive
[16]
  Potency: inactive
[17]
  outcome: inactive
[18]
  Potency: inactive

## CNCc1ccccc1
[1]
  outcome: inactive
[19]
  outcome: inactive
[2]
  outcome: inactive
[3]
  outcome: inactive
[4]
  outcome: inactive
[5]
  outcome: inactive
[6]
  outcome: inactive
[7]
  outcome: inactive
[8]
  outcome: inactive
[9]
  outcome: inactive
[10]
  Potency: inactive
[11]
  outcome: inactive
[12]
  outcome: inactive
[13]
  Potency: 106 nM (active)
[14]
  Potency: inactive
[15]
  Potency: inactive
[16]
  Potency: inactive
[17]
  outcome: inactive
[18]
  Potency: inactive

## CCCCCCCCCCCCCC(=O)OC
[1]
  outcome: inactive
[19]
  outcome: inactive
[2]
  outcome: inactive
[3]
  outcome: inactive
[4]
  outcome: inactive
[5]
  outcome: inactive
[6]
  outcome: inactive
[7]
  outcome: inactive
[8]
  outcome: inactive
[9]
  outcome: inactive
[10]
  Potency: inactive
[11]
  outcome: inactive
[12]
  outcome: inactive
[13]
  Potency: inactive
[14]
  Potency: inactive
[15]
  Potency: inactive
[16]
  Potency: inactive
[17]
  outcome: inactive
[18]
  Potency: inactive

## CC(C)COC(=O)CC(C(=O)OCC(C)C)S(=O)(=O)O (stereo not drawn)
[1]
  outcome: inactive
[19]
  outcome: inactive
[2]
  outcome: inactive
[3]
  outcome: inactive
[4]
  outcome: inactive
[5]
  outcome: inactive
[6]
  outcome: inactive
[7]
  outcome: inactive
[8]
  outcome: inactive
[9]
  outcome: inactive
[10]
  Potency: inactive
[11]
  outcome: inactive
[12]
  outcome: inactive
[13]
  Potency: inactive
[14]
  Potency: inactive
[15]
  Potency: inactive
[16]
  Potency: inactive
[17]
  outcome: inactive
[20]
  Potency: inactive

## CC(Cl)COP(=O)(OCC(C)Cl)OCC(C)Cl (stereo not drawn)
[1]
  outcome: inactive
[19]
  outcome: inactive
[2]
  outcome: inactive
[3]
  outcome: inactive
[4]
  outcome: inactive
[5]
  outcome: inactive
[6]
  outcome: inactive
[7]
  outcome: inactive
[8]
  outcome: inactive
[9]
  outcome: inactive
[10]
  Potency: inactive
[11]
  outcome: inactive
[12]
  outcome: inactive
[13]
  Potency: inactive
[14]
  Potency: inactive
[15]
  Potency: inactive
[16]
  Potency: inactive
[17]
  outcome: inactive
[18]
  Potency: inactive
[20]
  Potency: inactive

## Nc1ccc(/C=C/c2ccc(N)cc2S(=O)(=O)O)c(S(=O)(=O)O)c1
[1]
  activity change, negative = cytotoxicity: 8.54% [at 0.55 µM]
[19]
  viability change, negative = cytotoxic: 9.91% [at 0.628 µM]
[2]
  activation: 0.561% [at 0.628 µM]
[3]
  activity, negative = cytotoxic: 1.66% [at 0.628 µM]
[4]
  activation: 0% [at 0.628 µM]
[5]
  activity change, negative = cytotoxicity: 9.94% [at 0.628 µM]
[6]
  activity, negative = cytotoxicity: -1.32% [at 0.349 µM]
[7]
  activity change, negative = inhibition: 35.7% [at 0.35 µM]
[8]
  viability change, negative = cytotoxic: 6.31% [at 0.29 µM]
[9]
  activation: -7.74% [at 0.29 µM]
[10]
  activation: 6.35% [at 0.29 µM]
[11]
  activity change, negative = cytotoxicity: 1.24% [at 0.29 µM]
[12]
  activity change, negative = cytotoxicity: 2.39% [at 0.349 µM]
[13]
  activity, negative = inhibition: 3.51% [at 0.349 µM]
[14]
  activation: -0.705% [at 0.756 µM]
[15]
  viability change, negative = cytotoxic: 2.37% [at 0.349 µM]
[16]
  activity change, negative = inhibition: 0.257% [at 0.435 µM]
[17]
  viability change, negative = cytotoxic: 6.71% [at 0.349 µM]
[18]
  activity change, negative = cytotoxicity: 10.1% [at 0.349 µM]
[20]
  activity, negative = inhibition: -20.1% [at 0.349 µM]
